The results in this text go back to PubChem BioAssay AID504616 (Sanford-Burnham Center for Chemical Genomics, 2011).

This is one part of the list. Values without a mark were called inactive.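 How the source made its calls: active means mean activity change at or below -40% when tested at 20 µM; inactive means the rest.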

The test is described as follows: Rh110 fluorescence interference by putative Apaf-1 activators, confirmation, artefact control for Apaf-1 activator project, biochemical, 20 µM (AID 504616). As to conditions: quenched caspase reaction, Ex480/Em540, at 20 µM.
`COc1ccc2c(c1)CCNC2Cc1ccc(OC)c(O)c1` (stereo unspecified): the fluorescence interference (activity change) is -0.08%.

Regarding `CC(=O)CCC(=O)c1ccc2ccccc2c1`, the fluorescence interference (activity change) was 15%. For the molecule `COc1ccc(S(=O)(=O)N2CCCCC2)cc1NC(=O)c1cc([N+](=O)[O-])ccc1N1CCOCC1`, the fluorescence interference (activity change) was 4.4%. The same measure for `C=CC1=C(C(=O)O)N2C(=O)[C@@H](NC(=O)/C(=N\OCC(=O)O)c3csc(N)n3)[C@H]2SC1`: 11.7%; for `COc1ccc(C2c3ccc(O)cc3Oc3ncn(CCCO)c(=N)c32)cc1OC` (stereo unspecified): -0.45%; for `C=CC1=C(C(=O)O)N2C(=O)[C@@H](NC(=O)/C(=N/OCC(=O)O)c3csc(N)n3)[C@H]2SC1`: 3.12%.
